The results in this text go back to the supplement of paper PMC10849652.

Targets with a hit are over-represented here; the source holds about 7,900 in all. About 0.6% of all pairs of compound and target were hits. Unmarked numbers belong to inactive results.

Chain of UniProt P49585 (P49585 whole entry, looked up): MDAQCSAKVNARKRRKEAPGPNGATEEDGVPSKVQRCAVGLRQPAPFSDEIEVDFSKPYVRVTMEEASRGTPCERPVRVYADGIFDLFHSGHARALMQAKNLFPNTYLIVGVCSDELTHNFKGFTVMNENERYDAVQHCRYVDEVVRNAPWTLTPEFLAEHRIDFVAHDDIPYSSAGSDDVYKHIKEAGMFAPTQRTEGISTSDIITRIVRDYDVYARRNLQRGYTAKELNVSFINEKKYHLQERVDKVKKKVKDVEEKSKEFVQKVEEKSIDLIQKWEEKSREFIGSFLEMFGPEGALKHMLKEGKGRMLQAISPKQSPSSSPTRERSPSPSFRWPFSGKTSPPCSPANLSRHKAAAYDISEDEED
Chain of UniProt Q14442 (Q14442 whole entry, looked up): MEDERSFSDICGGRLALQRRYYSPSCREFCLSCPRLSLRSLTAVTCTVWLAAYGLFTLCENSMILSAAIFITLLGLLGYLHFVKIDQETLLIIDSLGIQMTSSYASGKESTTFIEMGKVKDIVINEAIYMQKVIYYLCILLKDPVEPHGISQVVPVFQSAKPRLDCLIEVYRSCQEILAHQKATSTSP
Chain of UniProt Q5THK1 (Q5THK1 whole entry, looked up): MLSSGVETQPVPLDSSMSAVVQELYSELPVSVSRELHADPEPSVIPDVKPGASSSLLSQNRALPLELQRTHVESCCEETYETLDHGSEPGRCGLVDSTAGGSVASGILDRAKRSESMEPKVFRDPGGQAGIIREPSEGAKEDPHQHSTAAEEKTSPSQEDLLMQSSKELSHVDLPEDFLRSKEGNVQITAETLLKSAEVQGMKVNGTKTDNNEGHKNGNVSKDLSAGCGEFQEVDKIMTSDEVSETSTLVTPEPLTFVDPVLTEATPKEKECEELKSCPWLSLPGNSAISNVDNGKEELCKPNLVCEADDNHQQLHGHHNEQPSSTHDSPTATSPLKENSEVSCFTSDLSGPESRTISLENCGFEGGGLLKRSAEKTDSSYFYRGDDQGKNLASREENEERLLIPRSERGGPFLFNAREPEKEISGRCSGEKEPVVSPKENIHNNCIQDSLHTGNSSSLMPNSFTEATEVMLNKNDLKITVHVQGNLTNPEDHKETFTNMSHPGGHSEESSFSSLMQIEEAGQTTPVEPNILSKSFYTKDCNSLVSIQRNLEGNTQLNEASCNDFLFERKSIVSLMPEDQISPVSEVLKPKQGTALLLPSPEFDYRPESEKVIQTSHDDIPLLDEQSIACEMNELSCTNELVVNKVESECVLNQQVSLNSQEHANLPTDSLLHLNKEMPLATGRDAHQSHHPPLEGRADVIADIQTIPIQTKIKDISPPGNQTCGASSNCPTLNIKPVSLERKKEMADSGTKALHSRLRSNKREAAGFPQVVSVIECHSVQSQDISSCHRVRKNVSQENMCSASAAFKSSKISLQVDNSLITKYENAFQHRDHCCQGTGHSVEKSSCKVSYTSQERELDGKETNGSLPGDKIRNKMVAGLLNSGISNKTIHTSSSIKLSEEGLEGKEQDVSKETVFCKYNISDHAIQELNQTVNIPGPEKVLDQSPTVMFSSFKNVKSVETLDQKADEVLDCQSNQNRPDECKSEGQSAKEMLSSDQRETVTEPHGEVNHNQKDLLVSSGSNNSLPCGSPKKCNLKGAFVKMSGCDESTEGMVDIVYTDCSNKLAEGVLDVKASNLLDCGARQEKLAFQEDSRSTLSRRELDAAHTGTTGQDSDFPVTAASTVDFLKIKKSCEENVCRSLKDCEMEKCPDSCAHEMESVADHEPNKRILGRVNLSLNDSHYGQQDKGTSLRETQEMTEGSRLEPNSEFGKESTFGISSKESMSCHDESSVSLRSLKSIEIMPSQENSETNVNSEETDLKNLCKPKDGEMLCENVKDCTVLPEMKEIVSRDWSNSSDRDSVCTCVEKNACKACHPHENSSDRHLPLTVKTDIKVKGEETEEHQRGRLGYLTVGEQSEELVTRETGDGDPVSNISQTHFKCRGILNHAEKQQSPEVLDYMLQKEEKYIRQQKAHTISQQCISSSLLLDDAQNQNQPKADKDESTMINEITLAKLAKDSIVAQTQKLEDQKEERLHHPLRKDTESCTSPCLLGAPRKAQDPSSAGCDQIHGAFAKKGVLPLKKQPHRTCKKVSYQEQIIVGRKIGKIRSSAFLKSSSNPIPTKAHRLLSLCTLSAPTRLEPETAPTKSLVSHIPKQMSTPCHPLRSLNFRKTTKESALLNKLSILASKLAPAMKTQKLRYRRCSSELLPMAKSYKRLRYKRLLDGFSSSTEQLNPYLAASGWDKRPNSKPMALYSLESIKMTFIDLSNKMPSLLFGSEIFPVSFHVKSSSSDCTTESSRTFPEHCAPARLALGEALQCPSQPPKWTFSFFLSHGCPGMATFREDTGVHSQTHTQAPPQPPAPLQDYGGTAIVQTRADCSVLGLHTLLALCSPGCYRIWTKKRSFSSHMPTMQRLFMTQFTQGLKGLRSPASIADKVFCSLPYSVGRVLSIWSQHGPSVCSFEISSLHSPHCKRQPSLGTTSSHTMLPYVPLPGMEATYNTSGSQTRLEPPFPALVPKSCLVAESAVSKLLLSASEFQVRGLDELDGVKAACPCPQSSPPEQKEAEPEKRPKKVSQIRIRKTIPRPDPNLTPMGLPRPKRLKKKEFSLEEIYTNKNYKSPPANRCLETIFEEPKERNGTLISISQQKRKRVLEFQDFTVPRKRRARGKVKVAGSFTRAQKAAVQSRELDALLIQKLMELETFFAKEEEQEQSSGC
Chain of UniProt P46020 (P46020 whole entry, looked up): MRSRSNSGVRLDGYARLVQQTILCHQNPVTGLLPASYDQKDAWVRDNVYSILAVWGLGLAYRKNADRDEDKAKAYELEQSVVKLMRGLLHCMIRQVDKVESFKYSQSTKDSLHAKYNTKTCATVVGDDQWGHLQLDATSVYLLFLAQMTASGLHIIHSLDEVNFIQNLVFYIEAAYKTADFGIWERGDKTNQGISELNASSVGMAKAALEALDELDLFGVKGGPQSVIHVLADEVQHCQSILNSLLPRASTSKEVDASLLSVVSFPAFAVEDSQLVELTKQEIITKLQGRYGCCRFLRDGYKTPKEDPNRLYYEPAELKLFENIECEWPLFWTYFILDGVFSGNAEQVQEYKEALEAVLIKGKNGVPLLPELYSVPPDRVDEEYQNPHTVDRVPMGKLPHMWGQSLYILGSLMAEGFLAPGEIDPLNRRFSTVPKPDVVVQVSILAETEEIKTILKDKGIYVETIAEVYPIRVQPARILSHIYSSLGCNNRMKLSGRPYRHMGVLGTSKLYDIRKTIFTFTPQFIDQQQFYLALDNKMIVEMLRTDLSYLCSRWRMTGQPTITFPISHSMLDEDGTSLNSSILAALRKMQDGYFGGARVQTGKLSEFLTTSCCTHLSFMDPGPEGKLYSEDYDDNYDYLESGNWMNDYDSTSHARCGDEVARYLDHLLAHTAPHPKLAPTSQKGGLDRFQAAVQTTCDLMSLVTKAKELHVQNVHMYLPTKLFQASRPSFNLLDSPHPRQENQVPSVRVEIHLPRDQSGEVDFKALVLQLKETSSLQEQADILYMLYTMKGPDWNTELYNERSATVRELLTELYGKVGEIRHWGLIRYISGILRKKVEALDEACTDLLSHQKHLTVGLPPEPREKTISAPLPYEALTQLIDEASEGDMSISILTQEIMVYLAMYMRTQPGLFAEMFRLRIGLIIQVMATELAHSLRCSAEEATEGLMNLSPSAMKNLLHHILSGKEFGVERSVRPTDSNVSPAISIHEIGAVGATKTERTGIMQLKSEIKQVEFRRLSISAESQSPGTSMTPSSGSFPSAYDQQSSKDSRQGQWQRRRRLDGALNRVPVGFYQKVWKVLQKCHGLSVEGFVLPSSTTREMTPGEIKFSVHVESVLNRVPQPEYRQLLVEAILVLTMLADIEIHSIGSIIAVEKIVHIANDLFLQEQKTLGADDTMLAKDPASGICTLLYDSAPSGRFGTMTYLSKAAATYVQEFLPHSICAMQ
Chain of UniProt Q08752 (Q08752 whole entry, looked up): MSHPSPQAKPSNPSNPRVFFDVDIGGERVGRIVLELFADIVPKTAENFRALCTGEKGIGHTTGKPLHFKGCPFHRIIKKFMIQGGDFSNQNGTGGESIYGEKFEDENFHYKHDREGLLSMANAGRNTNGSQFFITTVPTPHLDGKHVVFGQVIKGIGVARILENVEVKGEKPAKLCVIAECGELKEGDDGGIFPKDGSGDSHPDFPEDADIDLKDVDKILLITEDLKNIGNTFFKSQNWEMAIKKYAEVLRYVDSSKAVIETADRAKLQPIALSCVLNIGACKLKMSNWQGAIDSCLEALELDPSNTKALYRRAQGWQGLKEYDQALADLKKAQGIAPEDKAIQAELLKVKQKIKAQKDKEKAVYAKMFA
Chain of UniProt Q8WWY3 (Q8WWY3 whole entry, looked up): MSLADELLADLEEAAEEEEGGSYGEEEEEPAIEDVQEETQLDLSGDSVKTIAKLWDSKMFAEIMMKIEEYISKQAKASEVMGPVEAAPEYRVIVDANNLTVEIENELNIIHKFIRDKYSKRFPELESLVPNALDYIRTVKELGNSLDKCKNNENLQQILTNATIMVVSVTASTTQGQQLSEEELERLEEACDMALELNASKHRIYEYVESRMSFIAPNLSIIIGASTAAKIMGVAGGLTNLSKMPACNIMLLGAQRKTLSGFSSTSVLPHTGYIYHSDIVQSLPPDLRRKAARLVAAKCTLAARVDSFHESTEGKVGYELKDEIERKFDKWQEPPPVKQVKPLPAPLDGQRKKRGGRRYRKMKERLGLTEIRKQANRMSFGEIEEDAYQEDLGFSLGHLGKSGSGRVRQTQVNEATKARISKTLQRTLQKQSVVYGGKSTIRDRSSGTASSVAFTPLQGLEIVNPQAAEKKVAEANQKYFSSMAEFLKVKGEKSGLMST
Chain of UniProt P28065 (P28065 whole entry, looked up): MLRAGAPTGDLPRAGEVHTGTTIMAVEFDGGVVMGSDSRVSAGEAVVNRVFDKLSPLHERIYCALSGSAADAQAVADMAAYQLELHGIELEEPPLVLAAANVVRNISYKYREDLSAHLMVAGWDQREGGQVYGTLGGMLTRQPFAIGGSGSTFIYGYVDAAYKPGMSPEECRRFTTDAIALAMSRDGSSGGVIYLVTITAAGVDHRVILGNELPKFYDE

Compound in one assay: Cc1sc2c(c1C)C(c1ccc(Cl)cc1)=N[C@@H](CC(=O)OC(C)(C)C)c1nnc(C)n1-2
Put plainly: log2 fold change, soluble protein after heating vs DMSO (PISA); higher = thermal stabilisation; K562 cells, 10 uM, 30 min; active = over 0.2 and 3.5 SD of the protein, either way, in both replicates (recomputed). The gist of the method: (§1)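 Thermal stability values are relative to control samples and come from duplicates. They are expressed as log2 fold changes. For measurement, K562 cells (2×10^6 cells/mL) received 10 μM compound for 30 min, and aliquots were heated for 3 min over 48°C-58°C, pooled, and extracted at 4°C in PBS with 0.5% NP-40. Soluble protein, the supernatant after 21,000xg for 90 min, was quantified by TMTpro 16plex LC-MS/MS with equalised channel sums.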
As for PHKA1 (UniProt P46020), the log2 fold change is 0.103.

Consider PSMA3 (UniProt H0YJ03), for which the log2 fold change is 0.048.

On to QKI (UniProt Q96PU8), for which the log2 fold change was -0.082.

Take POGZ (UniProt Q7Z3K3): the log2 fold change is 0.025.

Take PUM1 (UniProt Q14671): the log2 fold change was 0.059.

For the target PRPF31 (UniProt Q8WWY3), the log2 fold change is -0.087.

For PPID (UniProt Q08752), the log2 fold change was -0.035.

As for PIAS4 (UniProt Q8N2W9), the log2 fold change was 0.129.

In the case of PSME4 (UniProt Q14997), the log2 fold change is -0.025.

Regarding QRSL1 (UniProt Q9H0R6), the log2 fold change is 0.05.

Turning to PRG4 (UniProt Q92954), the log2 fold change was -0.309.

As to PSMD8 (UniProt K7ERW6), the log2 fold change is 0.03.

With PPP1R12C (UniProt Q9BZL4), the log2 fold change is 0.053.

Consider PCNX1 (UniProt Q96RV3), for which the log2 fold change was -0.122.

With PKM isoform 2 (UniProt P14618), the log2 fold change was -0.046.

As to PDPK1 (UniProt O15530), the log2 fold change is -0.038.

For the target PRR14L (UniProt Q5THK1), the log2 fold change was 0.042.

Take PPP6R1 (UniProt Q9UPN7): the log2 fold change was 0.005.

On to PIGH (UniProt Q14442), for which the log2 fold change is -0.046.

Turning to PEX5 isoform 4 (UniProt P50542), the log2 fold change was 0.059.

For the target PCYT1A (UniProt P49585), the log2 fold change was -0.012.

As to POLB (UniProt P06746), the log2 fold change is -0.107.

For the target PSMC3 (UniProt E9PLG2), the log2 fold change is 0.252.

Compound in the next assay: c1ccc([C@@H]2C[C@H]2NC2CCNCC2)cc1
The assay is described as above. The gist of the method: as §1
For the target PHKA1 (UniProt P46020), the log2 fold change was 0.011.

Turning to PSMA3 (UniProt H0YJ03), the log2 fold change was 0.034.

Consider QKI (UniProt Q96PU8), for which the log2 fold change is 0.01.

For the target POGZ (UniProt Q7Z3K3), the log2 fold change is -0.032.

Turning to PUM1 (UniProt Q14671), the log2 fold change is -0.094.

On to PRPF31 (UniProt Q8WWY3), for which the log2 fold change was 0.005.

For PPID (UniProt Q08752), the log2 fold change is -0.031.

On to PSME4 (UniProt Q14997), for which the log2 fold change is -0.048.

Consider PCF11 (UniProt O94913), for which the log2 fold change was 0.006.

As for PSMB9 (UniProt P28065), the log2 fold change is -0.203.

Take PCBP2 (UniProt F8VZX2): the log2 fold change is 0.019.

PHC3 isoform 7 (UniProt Q8NDX5): the log2 fold change was -0.075.

Consider PSD3 (UniProt Q9NYI0), for which the log2 fold change was -0.028.

As for QRSL1 (UniProt Q9H0R6), the log2 fold change was 0.041.

Take PSMD8 (UniProt K7EK21): the log2 fold change was 0.188.

As to PRG4 (UniProt Q92954), the log2 fold change was -0.033.

Consider PSMC1 (UniProt G3V4X1), for which the log2 fold change is 0.112.

As to PNN (UniProt Q9H307), the log2 fold change is 0.012.

PDPK1 (UniProt O15530): the log2 fold change is -0.018.

On to PDE4DIP (UniProt E9PS60), for which the log2 fold change was -0.069.

For PRR14L (UniProt Q5THK1), the log2 fold change was 0.103.

For the target PRKD3 (UniProt O94806), the log2 fold change was -0.097.

Consider PPP6R1 (UniProt Q9UPN7), for which the log2 fold change is 0.001.

Take PIGH (UniProt Q14442): the log2 fold change is -0.024.

For the target PEX5 isoform 4 (UniProt P50542), the log2 fold change is 0.006.

For the target PCYT1A (UniProt P49585), the log2 fold change was 0.019.

In the case of POLB (UniProt P06746), the log2 fold change was -0.006.
